TDP1 cell noCPT: qHTS for Inhibitors of human tyrosyl-DNA phosphodiesterase 1 (TDP1): qHTS in cells in absence of CPT; AID 686978, 2013; Potency, µM (titrated, usually from 46.2 µM), hits mostly inhibitors; DT40 Tdp1-/- hTDP1 cells, no CPT, ATP luminescence, 48 h; actives 15% (n = 420,000); further: nearly all actives have a fitted effect of over 55% in size
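Cells were dispensed at 400 per well, compounds added by pin tool, plates incubated ≥48 hr at 37 °C, then CellTiter-Glo added for 30 min at room temperature before luminescence reading. Line: DT40 Tdp1-/- complemented with hTDP1; camptothecin omitted.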
VP16 counter: VP16 counterscreen qHTS for inhibitors of ROR gamma transcriptional activity; AID 2546, 2010; actives 3.5% (n = 310,000); Drosophila S2 Gal4-VP16 UAS-luciferase, luminescence, 20 h; Potency, µM (top dose mostly 53.6 µM), most hits filed as inhibitors;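 further: Gal4-VP16 expression switched on by copper sulfate through the metallothionein promoter; nearly all actives have a fitted effect of over 50% in size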
TDP1 block: qHTS Assay for Inhibitors of Tyrosyl-DNA Phosphodiesterase (TDP1). AID 485290, 2010. actives 0.28% (n = 350,000). Potency, µM (doses to about 130 µM), hits mostly inhibitors. recombinant TDP1, AlphaScreen DNA substrate cleavage. Tyrosyl-DNA phosphodiesterase 1 (Homo sapiens), Q9NUW8; further: nearly all actives have a fitted effect of over 40% in size
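Signal: AlphaScreen proximity between streptavidin donor and anti-FITC acceptor beads on intact substrate. Reaction: Tdp1 1 nM, substrate 15 nM final, 5 min RT after 15 min compound preincubation.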
RORg inh: qHTS for inhibitors of ROR gamma transcriptional activity | Nuclear receptor ROR-gamma (Mus musculus), P51450 | Drosophila S2 Gal4-RORgamma UAS-luciferase reporter, 20 h | Potency, µM (highest dose often 53.6 µM), most hits filed as inhibitors | actives 5.4% (n = 310,000) | AID 2551, 2010; further: nearly all actives have a fitted effect of over 60% in size
Target sequence (P51450 whole entry, looked up, the tested form may be a part): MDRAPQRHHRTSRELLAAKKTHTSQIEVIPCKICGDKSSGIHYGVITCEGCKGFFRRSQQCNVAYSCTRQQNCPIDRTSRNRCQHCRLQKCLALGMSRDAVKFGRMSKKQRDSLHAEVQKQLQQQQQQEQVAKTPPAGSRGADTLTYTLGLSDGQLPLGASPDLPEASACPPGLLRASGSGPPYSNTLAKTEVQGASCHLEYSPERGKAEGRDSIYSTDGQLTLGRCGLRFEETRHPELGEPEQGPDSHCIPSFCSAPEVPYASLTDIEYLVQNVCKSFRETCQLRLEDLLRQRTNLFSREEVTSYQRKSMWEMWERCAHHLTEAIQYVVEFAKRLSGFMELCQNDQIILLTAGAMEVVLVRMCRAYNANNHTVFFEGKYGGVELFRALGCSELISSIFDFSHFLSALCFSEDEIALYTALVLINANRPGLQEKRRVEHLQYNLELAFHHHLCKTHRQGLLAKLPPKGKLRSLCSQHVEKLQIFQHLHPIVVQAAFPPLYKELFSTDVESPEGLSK
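In this cell-based reporter format, copper sulfate (700 uM final) drives Gal4–ROR gamma fusion expression from a metallothionein promoter in Drosophila Schneider cells; compounds preincubated 1 hr, reporter read after 20 hr at ambient temperature.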
TDP1 cell CPT: qHTS for Inhibitors of human tyrosyl-DNA phosphodiesterase 1 (TDP1): qHTS in cells in presence of CPT | Potency, µM (doses to about 46.2 µM), actives largely listed as inhibitors | chicken DT40 Tdp1-/-;hTDP1 cells + 20 nM CPT, ATP luminescence, 48 h | actives 12% (n = 420,000) | AID 686979, 2013; further: nearly all actives have a fitted effect of over 55% in size
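Cell growth measured by CellTiter-Glo luminescence after a minimum 48 h, 37 C compound exposure with 20 nM CPT in Tdp1-knockout DT40 cells stably expressing hTDP1, seeded 400/well; qHTS titration format.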
Hits are given with their value; 0 = inactive; ? = inconclusive; - = no result given; [ ] = remark or other dose. Shown are actives, neighbours in structure and some others; about 19% of the full set was active somewhere. The call rests on the fitted dose curve; in most records, active means well fitted curve in the direction sought with a large enough effect; inconclusive means small, poorly fitted or top-dose-only effect, or another doubt; inactive means no such curve, though single readings can be large; an effect the other way counts as inactive or inconclusive.

SMILES | TDP1 cell noCPT | VP16 counter | TDP1 block | RORg inh | TDP1 cell CPT
COc1cccc(C(=O)N2CCC(O)(c3cccnc3)CC2)c1 | 0 | 0 | 0 | 0 | 0
O=c1c(Cc2ccc(F)cc2)c(O)ccn1Cc1cccc(Cl)c1 | 16µM | 0 | 0 | ? | ?
CCn1c(SCC(=O)Nc2oc(-c3ccccc3)c(-c3ccccc3)c2C#N)nnc1-c1ccncc1 | ? | 0 | 0 | 0 | 13µM
CCOc1ccc(-c2c(=O)n(O)c3ccccc3[n+]2[O-])cc1 | 13µM | ? | - | ? | ?
COc1cc(OC)cc(C(=O)Nc2ccc3oc(-c4ccccc4C)nc3c2)c1 | ? | - | 0[12.3 µM] | - | ?
COC(=O)c1c(C)oc2ccc(NS(=O)(=O)c3cc(OC)ccc3OC)cc12 | 10.3µM | ? | 0 | 0 | 10.3µM
Clc1cccc(-n2cc(-c3ccccc3)c3c(NC4CCCC4)ncnc32)c1 | ? | - | 0 | - | ?
C=C(C)Cn1c2ccc(NC(=O)NCc3ccccc3)cc2c(=O)n1C | 0 | - | - | - | 0
CC(=O)Nc1ccc(NC(=O)CSc2nc(=O)n(Cc3cccnc3)c3c2CCC3)cc1 | 0 | - | - | - | 0
CCOc1ccc(NC(=O)CCn2c(-c3ccc(F)cc3)cc(C(C)=O)c2C)cc1 | 23µM | - | 0 | - | 21µM
Cc1ccc(NC(=O)CN(C)C(=O)c2ccccc2OCc2c(C)noc2C)cc1 | 0 | - | - | - | 0
CCCCCn1nc(C)c(/C=N/NC(=O)c2ccoc2C)c1C | 0 | 8.91µM | 0 | ? | ?
Cc1ccc(S(=O)(=O)NCCC(=O)N2CCCCCCC2)cc1C | 0 | - | 0 | - | 0
CC1(C)S/C(=N/N=C/c2cccs2)NC1=O | 0 | 5µM | 0 | 0.79µM | 0
O=C(/C=C/c1cccc([N+](=O)[O-])c1)NCCSCc1ccc(Cl)cc1Cl | 23µM | 0 | 0 | ? | 29µM
COc1ccc(-c2nc(CSc3nnc(C)n4c3cc3occc34)c(C)o2)cc1OC | 11.6µM | - | 0 | - | 10.3µM
Cc1cc(C)cc(-n2nnnc2SCC(=O)Nc2cccc(NC(=O)c3ccco3)c2)c1 | ? | 0 | 0 | ? | ?
COc1ccc(-c2noc(CNC(=O)c3ccc(OC)cc3OC)n2)cc1 | ? | - | 0 | - | ?
Cc1ccc(F)cc1NC(=O)CCc1c(C)nn(-c2ccc(N3CCOCC3)nn2)c1C | ? | - | 0 | - | ?
CCCCCCNC(=O)C(C#N)c1nc2ccccc2nc1N1CCOCC1 (stereo not drawn) | 0 | 0 | 0 | 0 | ?
CCOc1ccc(-c2cccc(NC(=O)COc3ccccc3)c2)nn1 | ? | 0 | 0 | 0 | 0
Cc1cc(C(=O)NC2CCC(O)CC2)c(C)o1 (stereo not drawn) | 0 | - | 0 | - | 0
COc1ccc(S(=O)(=O)Nc2c(C)n(C)n(-c3ccccc3)c2=O)c(Cl)c1Cl | 0 | 0 | - | 0 | 0
COc1cccc(-c2nnc3n2N=C(c2ccc(OC)cc2OC)CS3)c1 | - | 7.9µM | 0 | ? | -
CCn1c(NC(=O)/C=C/c2ccc(F)cc2)nc2ccccc21 | 23µM | ? | ? | 1.3µM | ?
SMILES | TDP1 cell noCPT | VP16 counter | TDP1 block | RORg inh | TDP1 cell CPT
C=CCn1c(SCC(=O)N2CCc3ccccc3C2)nc2sc(C)cc2c1=O | 26µM | 0 | 0 | ? | ?
CCS(=O)(=O)N(CC(=O)Nc1cccc2ccccc12)c1ccc(OC)cc1 | ? | - | 0 | - | ?
Cc1cccc(/C(N)=N/OC(=O)c2ccco2)c1 | 0 | ? | 0 | ? | 0
Cc1cccc(N2C(=O)CSC23C(=O)N(Cc2cccc(F)c2)c2ccccc23)c1 (stereo not drawn) | - | - | 0 | - | -
CC1CC(C)CN(CCCNC(=O)c2ccc3c(SCC(=O)O)c4c(nc3c2)CCC4)C1 (stereo not drawn) | 0 | 0 | 0 | 0 | 0
CCOC(=O)c1c(NC(=O)CN2CCCCC2)sc(C)c1C | ? | 0 | 0 | 0 | ?
COc1ccc(C2CC(c3ccccc3)Nc3nc(NC(=O)c4ccco4)nn32)cc1 (stereo not drawn) | 0 | 7.1µM | 0 | 6.3µM | 0
Cc1ccccc1NS(=O)(=O)c1ccc(C(=O)N2CCCC(C(F)(F)F)C2)cc1 (stereo not drawn) | 12µM | - | 0 | - | ?
CCOc1ccc(NC(=O)c2ccccc2NC(=O)CNC2CCCC(C)C2C)cc1 (stereo not drawn) | 7.3µM | - | 0 | - | 15µM
COc1cccc(-c2cnc3c(NC=O)cc(-c4ccc(N5CCN(C)CC5)cc4)cn23)c1 | ? | - | - | - | 16µM
COCCNC(=O)CCn1c(=O)[nH]c2cc(OC)c(OC)cc2c1=O | 0 | - | 0 | - | 0
CC(=O)NCCNc1nc2c(-c3cccc(C)c3)nnn2c2ccc(Cl)cc12 | 0 | - | 0 | - | 0
COc1cccc(CNC(=O)CSCc2cnn(-c3ccccc3)c2-n2cccc2)c1OC | ? | 0 | 0 | 0 | 25.9µM
CCc1ccc(NC(=O)CC2C(=O)N(c3cccc(C)c3)C(=O)N2Cc2ccc(F)cc2)cc1 (stereo not drawn) | 0 | - | 0 | - | ?
O=C(CN(C1CCCCC1)S(=O)(=O)c1ccc(F)cc1)NCC1CCCO1 (stereo not drawn) | 7.31µM | - | - | - | 8.2µM
O=C1CCN(Cc2ccc(O)cc2)CCN1[C@H](CO)c1ccccc1 | 0 | 0 | - | ? | 0
COc1ccc(NCC(=O)N/N=C/c2cc([N+](=O)[O-])ccc2N2CCCC2)cc1 | ? | 0 | 0 | 0 | 20.6µM
C=CCN1C(=O)C(=O)N(Cc2nc3ccccc3s2)C1=O | 0 | 0 | - | 0 | 0
CCc1ccc(CNC(=O)CN2C(=O)c3cccnc3Oc3ccc(Cl)cc32)cc1 | 16µM | - | 0 | - | ?
CC(C)=CCC/C(C)=C/CNC(=O)CC1C[C@H](C(=O)N2CCOCC2)[C@@]2(C)c3[nH]c4ccccc4c3CCN2C1=O (stereo partly drawn) | 12µM | - | 0 | - | 13µM
COc1ccc(-n2c(COc3ccc(C)cc3)nnc2SCC(N)=O)cc1 | 0 | 0 | 0 | 11µM | 0
CCCCC(=O)N1CCN(c2nc(-c3ccc(F)cc3)cs2)CC1 | ? | 0 | - | 0 | ?
Cc1ccc(NC2=C(Cl)C(=O)OC2OC(=O)c2ccco2)cc1 (stereo not drawn) | 16µM | 0 | 0 | 11µM | ?
Cc1ccc(Nc2cc(C)nc(-c3ccccc3)n2)cc1 | 0 | 0 | - | 0 | ?
CCC(C)Nc1nnnc2c1sc1nc3c(cc12)COC(C)(C)C3 (stereo not drawn) | ? | 0 | 0 | 0 | ?

Bioassay records (PubChem)
